{
  "source": "the supplement of paper PMC8728848",
  "test_in_all_cases": "glycan array binding signal (z-score within array); higher = stronger binding",
  "details_in_all_cases": "glycan notation: IUPAC condensed, linker removed",
  "key": {"[1]": {"target": "Fuc(a1-2)Gal(b1-3)GlcNAc(b1-2)Man(a1-3)[Fuc(a1-2)Gal(b1-3)GlcNAc(b1-2)Man(a1-6)]Man(b1-4)GlcNAc(b1-4)[Fuc(a1-6)]GlcNAc", "method_in_brief": "(§1)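 Columns mapping to the same glycan were averaged after glycan names were converted to IUPAC-condensed notation. The data come from 3228 arrays in the Consortium for Functional Glycomics database, limited to those with an available protein sequence. Binding is reported as a within-array Z-score averaged across arrays of one protein sequence and across linkers.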"}, "[2]": {"target": "Fuc(a1-2)Gal(b1-3)GlcNAc(b1-3)[Fuc(a1-2)Gal(b1-3)GlcNAc(b1-6)]GalNAc", "method_in_brief": "as §1"}, "[3]": {"target": "Fuc(a1-2)Gal(b1-3)[Fuc(a1-4)]GlcNAc(b1-3)[Gal(b1-4)GlcNAc(b1-6)]Gal(b1-4)Glc", "method_in_brief": "as §1"}, "[4]": {"target": "Fuc(a1-2)Gal(b1-4)GlcNAc(b1-3)Gal(b1-4)GlcNAc(b1-2)Man(a1-3)[Fuc(a1-2)Gal(b1-4)GlcNAc(b1-3)Gal(b1-4)GlcNAc(b1-2)Man(a1-6)]Man(b1-4)GlcNAc(b1-4)GlcNAc", "method_in_brief": "as §1"}, "[5]": {"target": "Fuc(a1-2)[Gal(a1-3)]Gal(b1-4)GlcNAc", "method_in_brief": "as §1"}, "[6]": {"target": "Fuc(a1-2)[Gal(a1-3)]Gal(b1-4)GlcNAc(b1-3)[Fuc(a1-2)[Gal(a1-3)]Gal(b1-4)GlcNAc(b1-6)]GalNAc", "method_in_brief": "as §1"}, "[7]": {"target": "Fuc(a1-2)[GalNAc(a1-3)]Gal(b1-3)GlcNAc(b1-6)GalNAc", "method_in_brief": "as §1"}, "[8]": {"target": "Fuc(a1-3)[Gal(b1-4)]GlcNAc(b1-3)GalNAc", "method_in_brief": "as §1"}, "Fuc(a1-4)GlcNAc": {"target": "Fuc(a1-4)GlcNAc", "method_in_brief": "as §1"}, "Fuc(b1-3)GlcNAc": {"target": "Fuc(b1-3)GlcNAc", "method_in_brief": "as §1"}, "[9]": {"target": "Gal(a1-3)Gal(b1-4)[Fuc(a1-3)]GlcNAc(b1-2)Man(a1-3)[Gal(a1-3)Gal(b1-4)[Fuc(a1-3)]GlcNAc(b1-2)Man(a1-6)]Man(b1-4)GlcNAc(b1-4)GlcNAc", "method_in_brief": "as §1"}, "Gal(a1-4)GlcNAc": {"target": "Gal(a1-4)GlcNAc", "method_in_brief": "as §1"}, "[10]": {"target": "Gal(b1-3)GlcNAc(a1-6)Gal(b1-4)GlcNAc", "method_in_brief": "as §1"}, "[11]": {"target": "Gal(b1-4)GlcNAc(b1-3)Gal(b1-3)GalNAc", "method_in_brief": "as §1"}, "[12]": {"target": "Gal(b1-4)GlcNAc(b1-3)Gal(b1-3)GlcNAc", "method_in_brief": "as §1"}, "[13]": {"target": "Gal(b1-4)GlcNAc(b1-3)Gal(b1-4)GlcNAc(b1-2)[Gal(b1-4)GlcNAc(b1-3)Gal(b1-4)GlcNAc(b1-6)]Man(a1-6)[Gal(b1-4)GlcNAc(b1-3)Gal(b1-4)GlcNAc(b1-2)Man(a1-3)]Man(b1-4)GlcNAc(b1-4)GlcNAc", "method_in_brief": "as §1"}, "[14]": {"target": "Gal(b1-4)GlcNAc(b1-3)Gal(b1-4)GlcNAc(b1-3)Gal(b1-4)GlcNAc(b1-3)Gal(b1-4)GlcNAc(b1-2)[Gal(b1-4)GlcNAc(b1-3)Gal(b1-4)GlcNAc(b1-3)Gal(b1-4)GlcNAc(b1-3)Gal(b1-4)GlcNAc(b1-6)]Man(a1-6)[Gal(b1-4)GlcNAc(b1-3)Gal(b1-4)GlcNAc(b1-3)Gal(b1-4)GlcNAc(b1-3)Gal(b1-4)GlcNAc(b1-2)Man(a1-3)]Man(b1-4)GlcNAc(b1-4)[Fuc(a1-6)]GlcNAc", "method_in_brief": "as §1"}, "[15]": {"target": "Gal(b1-4)GlcNAc(b1-3)Gal(b1-4)GlcNAc(b1-3)Gal(b1-4)GlcNAc(b1-3)Gal(b1-4)GlcNAc(b1-3)Gal(b1-4)GlcNAc(b1-2)Man(a1-3)[Gal(b1-4)GlcNAc(b1-3)Gal(b1-4)GlcNAc(b1-3)Gal(b1-4)GlcNAc(b1-3)Gal(b1-4)GlcNAc(b1-3)Gal(b1-4)GlcNAc(b1-2)Man(a1-6)]Man(b1-4)GlcNAc(b1-4)[Fuc(a1-6)]GlcNAc", "method_in_brief": "as §1"}, "[16]": {"target": "Gal3S(b1-3)[Fuc(a1-4)]GlcNAc", "method_in_brief": "as §1"}, "Gal3S(b1-4)Glc": {"target": "Gal3S(b1-4)Glc", "method_in_brief": "as §1"}, "[17]": {"target": "Gal3S(b1-4)[Fuc(a1-3)]GlcNAc6S", "method_in_brief": "as §1"}, "[18]": {"target": "GalNAc(a1-3)GalNAc(b1-3)Gal(a1-4)Gal(b1-4)GlcNAc", "method_in_brief": "as §1"}, "Glc(b1-6)Glc": {"target": "Glc(b1-6)Glc", "method_in_brief": "as §1"}, "[19]": {"target": "GlcNAc(a1-4)Gal(b1-4)GlcNAc(b1-3)Gal(b1-4)[Fuc(a1-3)]GlcNAc(b1-3)Gal(b1-4)[Fuc(a1-3)]GlcNAc", "method_in_brief": "as §1"}, "[20]": {"target": "GlcNAc(b1-2)Man(a1-3)[GlcNAc(b1-2)Man(a1-6)]Man(b1-4)GlcNAc(b1-4)GlcNAc", "method_in_brief": "as §1"}, "Kdn(a2-3)Gal(b1-3)GlcNAc": {"target": "Kdn(a2-3)Gal(b1-3)GlcNAc", "method_in_brief": "as §1"}, "[21]": {"target": "Man(a1-2)Man(a1-3)[Man(a1-2)Man(a1-6)]Man", "method_in_brief": "as §1"}, "[22]": {"target": "Man(a1-2)Man(a1-3)[Man(a1-6)]Man(a1-6)[Man(a1-2)Man(a1-3)]Man(b1-4)GlcNAc(b1-4)GlcNAc", "method_in_brief": "as §1"}, "[23]": {"target": "Man(a1-2)Man(a1-6)[Man(a1-3)]Man(a1-6)[Man(a1-2)Man(a1-2)Man(a1-3)]Man", "method_in_brief": "as §1"}, "[24]": {"target": "Neu5Ac(a2-3)Gal(b1-3)[GlcNAc(b1-6)]GalNAc", "method_in_brief": "as §1"}, "[25]": {"target": "Neu5Ac(a2-3)Gal(b1-3)[Neu5Ac(a2-6)]GalNAc", "method_in_brief": "as §1"}, "Neu5Ac(a2-3)Gal(b1-4)Glc": {"target": "Neu5Ac(a2-3)Gal(b1-4)Glc", "method_in_brief": "as §1"}, "[26]": {"target": "Neu5Ac(a2-3)Gal(b1-4)GlcNAc(b1-2)Man", "method_in_brief": "as §1"}, "[27]": {"target": "Neu5Ac(a2-3)Gal(b1-4)GlcNAc(b1-3)Gal(b1-4)GlcNAc(b1-3)[Neu5Ac(a2-3)Gal(b1-4)GlcNAc(b1-3)Gal(b1-4)GlcNAc(b1-6)]GalNAc", "method_in_brief": "as §1"}, "[28]": {"target": "Neu5Ac(a2-3)Gal(b1-4)GlcNAc(b1-3)GalNAc", "method_in_brief": "as §1"}, "[29]": {"target": "Neu5Ac(a2-3)Gal(b1-4)[Fuc(a1-3)]GlcNAc(b1-6)[Gal(b1-3)]GalNAc", "method_in_brief": "as §1"}, "[30]": {"target": "Neu5Ac(a2-6)Gal(b1-4)GlcNAc", "method_in_brief": "as §1"}, "[31]": {"target": "Neu5Ac(a2-6)Gal(b1-4)GlcNAc(b1-3)GalNAc", "method_in_brief": "as §1"}, "[32]": {"target": "Neu5Ac(a2-6)GalNAc(b1-4)GlcNAc", "method_in_brief": "as §1"}, "[33]": {"target": "Neu5Ac(a2-6)GlcNAc(b1-4)GlcNAc(b1-4)GlcNAc", "method_in_brief": "as §1"}},
  "note": "The sample as a whole holds a higher share of the strongest signals than the screen did.",
  "data": [
    {"binder": "BC2LB (Burholderia cenocepacia), B4EH85_BURCJ (protein) MGSSHHHHHHSSGENLYFQGHMSQPFTHDDLYALLQLAGNDATAVQANGDQAVLDRMRQFMTAQLVEKLPQYDVFVDIATIPYSFDVGSWQNKVKTDAAGEVVACTVTWAGAPGVLPGAAAKFGVGAVVNYFSKATPH", "values": [
      {"measurement": "glycan array binding signal (z-score)", "setting": "[1]", "value": -0.135},
      {"measurement": "glycan array binding signal (z-score)", "setting": "[2]", "value": -0.166},
      {"measurement": "glycan array binding signal (z-score)", "setting": "[3]", "value": -0.251},
      {"measurement": "glycan array binding signal (z-score)", "setting": "[4]", "value": 0.245},
      {"measurement": "glycan array binding signal (z-score)", "setting": "[5]", "value": -0.238},
      {"measurement": "glycan array binding signal (z-score)", "setting": "[6]", "value": 6.98},
      {"measurement": "glycan array binding signal (z-score)", "setting": "[7]", "value": 7.53},
      {"measurement": "glycan array binding signal (z-score)", "setting": "[8]", "value": 0.001},
      {"measurement": "glycan array binding signal (z-score)", "setting": "Fuc(a1-4)GlcNAc", "value": 2.88},
      {"measurement": "glycan array binding signal (z-score)", "setting": "Fuc(b1-3)GlcNAc", "value": 1.63},
      {"measurement": "glycan array binding signal (z-score)", "setting": "[9]", "value": 0.053},
      {"measurement": "glycan array binding signal (z-score)", "setting": "Gal(a1-4)GlcNAc", "value": -0.101},
      {"measurement": "glycan array binding signal (z-score)", "setting": "[10]", "value": -0.227},
      {"measurement": "glycan array binding signal (z-score)", "setting": "[11]", "value": -0.131},
      {"measurement": "glycan array binding signal (z-score)", "setting": "[12]", "value": -0.143},
      {"measurement": "glycan array binding signal (z-score)", "setting": "[13]", "value": 11.3},
      {"measurement": "glycan array binding signal (z-score)", "setting": "[14]", "value": -0.198},
      {"measurement": "glycan array binding signal (z-score)", "setting": "[15]", "value": 0.012},
      {"measurement": "glycan array binding signal (z-score)", "setting": "[16]", "value": 0.995},
      {"measurement": "glycan array binding signal (z-score)", "setting": "Gal3S(b1-4)Glc", "value": 1.52},
      {"measurement": "glycan array binding signal (z-score)", "setting": "[17]", "value": 0.149},
      {"measurement": "glycan array binding signal (z-score)", "setting": "[18]", "value": -0.055},
      {"measurement": "glycan array binding signal (z-score)", "setting": "Glc(b1-6)Glc", "value": 0.216},
      {"measurement": "glycan array binding signal (z-score)", "setting": "[19]", "value": 1.79},
      {"measurement": "glycan array binding signal (z-score)", "setting": "[20]", "value": -0.234},
      {"measurement": "glycan array binding signal (z-score)", "setting": "Kdn(a2-3)Gal(b1-3)GlcNAc", "value": -0.201},
      {"measurement": "glycan array binding signal (z-score)", "setting": "[21]", "value": -0.345},
      {"measurement": "glycan array binding signal (z-score)", "setting": "[22]", "value": -0.397},
      {"measurement": "glycan array binding signal (z-score)", "setting": "[23]", "value": -0.2},
      {"measurement": "glycan array binding signal (z-score)", "setting": "[24]", "value": -0.242},
      {"measurement": "glycan array binding signal (z-score)", "setting": "[25]", "value": 2.87},
      {"measurement": "glycan array binding signal (z-score)", "setting": "Neu5Ac(a2-3)Gal(b1-4)Glc", "value": 5.24},
      {"measurement": "glycan array binding signal (z-score)", "setting": "[26]", "value": 2.39},
      {"measurement": "glycan array binding signal (z-score)", "setting": "[27]", "value": -0.203},
      {"measurement": "glycan array binding signal (z-score)", "setting": "[28]", "value": -0.104},
      {"measurement": "glycan array binding signal (z-score)", "setting": "[29]", "value": -0.247},
      {"measurement": "glycan array binding signal (z-score)", "setting": "[30]", "value": -0.206},
      {"measurement": "glycan array binding signal (z-score)", "setting": "[31]", "value": 10.1},
      {"measurement": "glycan array binding signal (z-score)", "setting": "[32]", "value": -0.418},
      {"measurement": "glycan array binding signal (z-score)", "setting": "[33]", "value": -0.338}
    ]}
  ]
}
